# From PubChem BioAssay (NCATS)
# Values joined by “and” are separate entries in the source; they are usually repeats but may differ in a detail not shown here. Equal entries are not always repeated. Records with an inconclusive call do not appear. Entries that show only a call come without a potency. Active and inactive are the calls of the source. Unless noted, calls come from the whole dose curve; as a rule, active = well fitted curve in the direction sought with a large enough effect; inconclusive = small, poorly fitted or top-dose-only effect, or another doubt; inactive = no such curve, though single readings can be large; an effect the other way counts as inactive or inconclusive.
# Assays:
# [1] = Cell Viability - LYMP2-020 (AID 986); note: nearly all actives have a fitted effect of over 55% in size; note: potency is the fitted concentration of half-maximal effect
# In short: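 Human lymphoblastoid cells, 2500/well, were pre-incubated 5 hr at 37 C, then exposed to compounds for 24 hr at 37 C in complete medium. Intracellular ATP was read by CellTiter-Glo luminescence, and AC50 was derived by Hill fitting of concentration-response data.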
# [2] = Cell Viability - LYMP2-024 (AID 988); note: nearly all actives have a fitted effect of over 60% in size; note: potency is the fitted concentration of half-maximal effect
# In short: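 Human lymphoblastoid cells (2500/well) in complete medium were preincubated 5 hr at 37 C, then exposed to compounds for 24 hr at 37 C. Intracellular ATP was read by CellTiter-Glo luminescence; AC50 from Hill-equation fits of concentration-response data.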
# [3] = Cell Viability - LYMP2-026 (AID 989); note: nearly all actives have a fitted effect of over 50% in size; note: potency is the fitted concentration of half-maximal effect
# In short: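 Human lymphoblastoid cells (2500/well) in complete medium were preincubated 5 hr at 37 C, then exposed to compounds for 24 hr at 37 C. Cellular ATP was read by CellTiter-Glo luminescence; AC50 from Hill-equation fits of concentration-response data.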
# [4] = Cell Viability - LYMP1-002 - Assay at 40 hr (AID 994); note: nearly all actives have a fitted effect of over 60% in size; note: potency is the fitted concentration of half-maximal effect
# In short: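 Human lymphoblastoid cells, 2500/well in complete medium, were preincubated 5 hr at 37 C, then exposed to compounds for 40 hr at 37 C. Intracellular ATP was read by CellTiter-Glo luminescence after 30 min at room temperature; AC50 from Hill-equation fits.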
# [5] = qHTS Assay for Lipid Storage Modulators (AID 1519; calls by dose curve); settings: Drosophila S3 cells, BODIPY lipid droplet/cell ratio, laser cytometry, cells loaded with oleic acid
# In short: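 Cells seeded at 5,000 per well were treated with compounds over a concentration series and loaded with oleic acid (400 uM, as added). Lipid droplet fluorescence (488 nm excitation, 500-530 nm channel) was read by laser-scanning cytometry and normalized to 20 uM Triacsin C.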
# [6] = biological target: Alpha-galactosidase A (Homo sapiens) (UniProt P06280); experiment: Counterscreen for Glucocerebrosidase Inhibitors: qHTS Assay for Human alpha-Galactosidase at pH 4.5 (AID 992)
# In short: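 Read-out is 4-methylumbelliferone fluorescence (365 nm excitation, 440 nm emission) after a pH 10 NaOH/glycine stop. Reactions held 2 nM enzyme and 80 uM substrate at pH 4.5 for 20 min at room temperature.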
# [7] = biological target: alpha-glucosidase (Oryza sativa, rice) (UniProt Q653V4); experiment: Counterscreen for Glucocerebrosidase Inhibitors: qHTS Assay for Rice alpha-Glucosidase at pH 5.0 (AID 997)
# In short: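 Rice alpha-glucosidase (4 nM final) with 400 uM 4-methylumbelliferyl-alpha-D-glucopyranoside in citrate buffer pH 5.0, 20 min at room temperature, stopped at pH 10; fluorescence 365/440 nm, compounds 0.7 nM–77 uM, AC50 from Hill fits.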
# [8] = biological target: DNA repair nuclease/redox regulator APEX1 (Homo sapiens) (UniProt P27695); experiment: qHTS Validation Assay for Inhibitors of the Human Apurinic/apyrimidinic Endonuclease 1 (APE1) (AID 1705;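 note: TAMRA fluorescence gain over two minutes as APE1 cuts a quenched THF abasic duplex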)
# In short: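 Substrate: 50 nM final fluorophore/quencher THF-abasic duplex. Enzyme preincubated with compounds 15 min, RT. Progress derived from fluorescence difference, third minus first kinetic read.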
# [9] = Counterscreen for APE1 Inhibitors: Fluorescent Dye Displacement Validation Assay (AID 1707)
# In short: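 ThO 250 nM + dsDNA 50 nM (THF abasic site, 5'-TAMRA), Tris-HCl pH7.5/50mM NaCl/2 mM MgCl2/0.01% Tween-20; compounds pin-transferred; ex 480/em 540 nm endpoint. Neutral = no compound; no-DNA ThO wells = negative control.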
# [10] = measured here: cell count channel max response
# [11] = measured here: lipid channel max response
# Chain of Alpha-galactosidase A (Homo sapiens) (P06280 whole entry, looked up): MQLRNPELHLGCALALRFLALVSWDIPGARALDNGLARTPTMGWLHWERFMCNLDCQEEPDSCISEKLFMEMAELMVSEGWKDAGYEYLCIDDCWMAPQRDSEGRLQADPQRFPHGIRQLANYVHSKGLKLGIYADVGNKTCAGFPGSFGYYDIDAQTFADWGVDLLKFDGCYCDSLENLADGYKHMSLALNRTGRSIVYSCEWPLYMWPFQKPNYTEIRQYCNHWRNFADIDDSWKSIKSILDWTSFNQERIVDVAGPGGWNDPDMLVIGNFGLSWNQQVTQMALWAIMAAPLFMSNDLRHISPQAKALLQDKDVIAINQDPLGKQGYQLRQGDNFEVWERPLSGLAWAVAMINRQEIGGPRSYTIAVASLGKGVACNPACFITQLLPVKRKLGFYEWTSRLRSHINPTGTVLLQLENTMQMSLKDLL
# Chain of DNA repair nuclease/redox regulator APEX1 (Homo sapiens) (P27695 whole entry, looked up): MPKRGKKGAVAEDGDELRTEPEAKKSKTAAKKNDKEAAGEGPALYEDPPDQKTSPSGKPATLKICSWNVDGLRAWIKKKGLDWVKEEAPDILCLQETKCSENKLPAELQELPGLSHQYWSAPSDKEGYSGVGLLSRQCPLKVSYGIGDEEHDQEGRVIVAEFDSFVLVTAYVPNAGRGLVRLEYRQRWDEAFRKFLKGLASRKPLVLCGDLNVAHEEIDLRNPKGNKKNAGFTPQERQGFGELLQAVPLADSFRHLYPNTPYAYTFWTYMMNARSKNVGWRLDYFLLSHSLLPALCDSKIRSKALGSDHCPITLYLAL
compound,measurement,setting,value
CC(C)(C)CC(C)(C)c1ccc(OCCOCC[N+](C)(C)Cc2ccccc2)cc1,Potency,[1],25.1 µM (active)
same,Potency,[2],31.6 µM (active)
same,Potency,[3],31.6 µM (active)
same,Potency,[4],39.8 µM (active)
Oc1c(I)cc(Cl)c2cccnc12,Potency,[4],50.1 µM (active)
same,"activity change, negative = inhibition",[5]; at 25.7 µM (top of the series),-3.26% (inactive)
same,"activity change, negative = inhibition",[5]; at 57.5 µM (top of the series),2.97% (inactive)
same,max response,[5]; [10],-21.6% and -13.1%
same,max response,[5]; [11],-24.9% and -6.72%
Oc1ccc(O)cc1,Potency,[1],50.1 µM (active)
same,Potency,[2],50.1 µM (active)
same,Potency,[3],inactive
same,outcome,[6],inactive
same,outcome,[7],inactive
same,"activity change, negative = inhibition",[5]; at 57.5 µM (top of the series),-1.63% (inactive) and -0.961% (inactive)
same,max response,[5]; [10],3.88% and -20.5%
same,max response,[5]; [11],3.65% and -23.9%
same,Potency,[8],inactive
same,outcome,[9],inactive
C[N+]1(CCCCC[N+]2(C)CCCC2)CCCC1,outcome,[6],inactive
same,outcome,[7],inactive
same,"activity change, negative = inhibition",[5]; at 25.7 µM (top of the series),-1.41% (inactive)
same,"activity change, negative = inhibition",[5]; at 57.5 µM (top of the series),3.44% (inactive) and 1.51% (inactive)
same,max response,[5]; [10],-13.3% and 5.22% and -4.18%
same,max response,[5]; [11],-15.5% and 11.1% and -3.95%
same,Potency,[8],inactive
same,outcome,[9],inactive
O=C1OC(c2ccc(O)cc2)(c2ccc(O)cc2)c2ccccc21,Potency,[1],inactive
same,Potency,[2],inactive
same,Potency,[3],inactive
same,Potency,[4],inactive
O=C1CCC(c2ccc(-n3ccnc3)cc2)=NN1,outcome,[6],inactive
same,outcome,[7],inactive
same,Potency,[8],inactive
same,outcome,[9],inactive
N[C@H](CO)C(=O)O,Potency,[8],inactive
same,outcome,[9],inactive
CN=C(NC#N)Nc1ccc(C2=NNC(=O)CC2C)cc1 (configuration not stated),"activity change, negative = inhibition",[5]; at 57.5 µM (top of the series),2.25% (inactive)
same,max response,[5]; [10],14.7%
same,max response,[5]; [11],17.1%
same,Potency,[8],inactive
same,outcome,[9],inactive
CC(O)C(=O)O (configuration not stated),Potency,[1],inactive
same,Potency,[2],inactive
same,Potency,[3],inactive
same,Potency,[4],inactive
C[C@]12CC[C@@H]3c4ccc(O)cc4CC[C@H]3[C@@H]1CC[C@@H]2O,Potency,[1],inactive
same,Potency,[2],inactive
same,Potency,[3],inactive
same,outcome,[6],inactive
same,Potency,[4],inactive
same,outcome,[7],inactive
same,Potency,[8],inactive
same,outcome,[9],inactive
CN(C)/N=N/c1nc[nH]c1C(N)=O,Potency,[1],inactive
same,Potency,[2],inactive
same,Potency,[3],inactive
same,Potency,[4],inactive
same,"activity change, negative = inhibition",[5]; at 57.5 µM (top of the series),6.55% (inactive)
same,max response,[5]; [10],10%
same,max response,[5]; [11],19.3%
C=C(CC)C(=O)c1ccc(OCC(=O)O)c(Cl)c1Cl,Potency,[2],39.8 µM (active)
same,"activity change, negative = inhibition",[5]; at 25.7 µM (top of the series),-7.65% (inactive)
same,"activity change, negative = inhibition",[5]; at 57.5 µM (top of the series),1.41% (inactive)
same,max response,[5]; [10],5.62% and 9.96%
same,max response,[5]; [11],-2.15% and 13.8%
O=C(O)CCCCC(=O)O,Potency,[1],inactive
same,Potency,[2],inactive
same,Potency,[3],inactive
same,Potency,[4],inactive
CCCCCCc1ccc(O)cc1O,Potency,[1],inactive
same,Potency,[2],inactive
same,Potency,[3],inactive
same,Potency,[4],inactive
COc1cccc2c1C(=O)c1c(O)c3c(c(O)c1C2=O)C[C@@](O)(C(C)=O)C[C@@H]3O[C@H]1C[C@H](N)[C@H](O)[C@H](C)O1,Potency,[1],0.501 µM (active)
same,Potency,[2],0.126 µM (active)
same,Potency,[4],1 µM (active)
